Screening data as filed in PubChem BioAssay.
TDP1 cell CPT: growth inhibition of DT40 Tdp1-/-;hTDP1 cells with camptothecin (screen for TDP1 inhibitors) | chicken DT40 Tdp1-/-;hTDP1 cells + 20 nM CPT, ATP luminescence, 48 h | Potency, µM (series often up to 46.2 µM), for the others: top-dose activity change, negative = growth inhibition, hits mostly inhibitors | hit rate 12% among 420,000; note: nearly all actives have a fitted effect of over 55% in size
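Cell growth measured by CellTiter-Glo luminescence after a minimum 48 h, 37 C compound exposure with 20 nM CPT in Tdp1-knockout DT40 cells stably expressing hTDP1, seeded 400/well; qHTS titration format.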
ELG1 repair inh: blocks ELG1-dependent DNA repair in HEK293T cells; hit rate 2.3% among 330,000; Potency, µM (doses to about 46.1 µM), for the others: at the top dose activity change, negative = inhibition, actives largely listed as inhibitors; HEK293T ELG1-luciferase reporter, luminescence, 16 h; DNA damage induced by 5-fluorouridine; note: nearly all actives have a fitted effect of over 55% in size
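In this reporter screen, reduction of luminescence relative to DMSO vehicle indicated activity. Compounds and 5-fluorouridine were added together to 2,000 cells per well, incubated for 16 hr at 37 °C, then developed with ONE-Glo.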
TDP1 cell noCPT: qHTS for Inhibitors of human tyrosyl-DNA phosphodiesterase 1 (TDP1): qHTS in cells in absence of CPT. DT40 Tdp1-/- hTDP1 cells, no CPT, ATP luminescence, 48 h. Potency, µM (doses to about 46.2 µM), for the others: top-dose activity change, negative = growth inhibition, actives largely listed as inhibitors. hit rate 15% among 420,000; note: nearly all actives have a fitted effect of over 55% in size
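No-CPT arm: Tdp1-/-;hTDP1 DT40 cells (400/well) plus compounds, incubated ≥48 hr at 37 °C. Readout CellTiter-Glo luminescence.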
Gal4-VP16 FLuc: inhibits Gal4-VP16 luciferase reporter, ROR gamma counter-screen | Drosophila S2 Gal4-VP16 UAS-luciferase, luminescence, 20 h | Potency, µM (top dose mostly 53.6 µM), for inactives: at the top dose activity, negative = inhibition, usual class: inhibitors | hit rate 3.5% among 310,000;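 note: Gal4-VP16 expression switched on by copper sulfate through the metallothionein promoter; nearly all actives have a fitted effect of over 50% in size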
12-LOX inh: blocks human arachidonate 12S-lipoxygenase; P18054; purified 12hLO, xylenol orange hydroperoxide absorbance; Potency, µM (top dose mostly 108 µM), for inactives: at the top dose activity change, negative = inhibition, actives largely listed as inhibitors; hit rate 1.1% among 580,000
Target sequence (P18054 whole entry, looked up): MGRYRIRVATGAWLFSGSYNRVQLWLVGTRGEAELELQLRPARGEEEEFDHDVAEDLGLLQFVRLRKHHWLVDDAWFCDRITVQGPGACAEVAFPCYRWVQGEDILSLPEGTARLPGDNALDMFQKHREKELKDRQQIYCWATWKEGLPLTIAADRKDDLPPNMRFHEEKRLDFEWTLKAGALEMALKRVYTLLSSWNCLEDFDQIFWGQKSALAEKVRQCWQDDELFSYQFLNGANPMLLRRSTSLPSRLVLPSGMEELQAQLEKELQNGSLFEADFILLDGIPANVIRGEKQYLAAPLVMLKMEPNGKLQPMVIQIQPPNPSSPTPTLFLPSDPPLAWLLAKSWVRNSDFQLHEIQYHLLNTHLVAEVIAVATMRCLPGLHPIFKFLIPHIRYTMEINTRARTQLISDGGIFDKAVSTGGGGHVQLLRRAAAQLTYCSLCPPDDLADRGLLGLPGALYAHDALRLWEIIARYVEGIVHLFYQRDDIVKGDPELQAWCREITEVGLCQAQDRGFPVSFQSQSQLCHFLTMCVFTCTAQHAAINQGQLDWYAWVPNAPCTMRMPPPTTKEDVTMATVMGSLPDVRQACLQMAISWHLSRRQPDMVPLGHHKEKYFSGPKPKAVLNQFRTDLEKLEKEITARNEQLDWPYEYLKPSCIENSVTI
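Hydroperoxide product was detected by ferrous iron/xylenol orange as the 573 to 405 nm absorbance ratio. Arachidonic acid at 40 uM (final) was turned over for 30 min at room temperature by 150 nM human 12hLO, pH 7.0 Hepes buffer, after 15 min compound preincubation.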
RORgamma inh: ROR gamma (mouse) transcription inhibition. P51450. Drosophila S2 Gal4-RORgamma UAS-luciferase reporter, 20 h. Potency, µM (titrated, usually from 53.6 µM), for inactives: top-dose activity change, negative = inhibition, usual class: inhibitors. hit rate 5.4% among 310,000. AID 2551; note: nearly all actives have a fitted effect of over 60% in size
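In this cell-based reporter format, copper sulfate (700 uM final) drives Gal4–ROR gamma fusion expression from a metallothionein promoter in Drosophila Schneider cells; compounds preincubated 1 hr, reporter read after 20 hr at ambient temperature.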
The depositor's hits bear a star; [ ] = remark or other dose. In the library only some 15% were active in any assay of this set; here they are far more common. Calls come from the whole dose curve; as a rule, active = well fitted curve in the direction sought with a large enough effect; inconclusive = small, poorly fitted or top-dose-only effect, or another doubt; inactive = no such curve, though single readings can be large; an effect the other way counts as inactive or inconclusive. % is set by controls: 0 for no effect and ±100 for the full control effect; potency is the fitted concentration of half-maximal effect.

`COc1ccccc1N1CCN(Cc2ccc(C(=O)O)cc2)CC1` gave TDP1 cell CPT -3%, ELG1 repair inh 5%, TDP1 cell noCPT -4%, Gal4-VP16 FLuc -3%, 12-LOX inh 12% and RORgamma inh -1%.
COc1ccc(/C=C2\SC(=S)N(CCCC(=O)N3CCOCC3)C2=O)cc1 was read as TDP1 cell CPT inconclusive, TDP1 cell noCPT inconclusive and 12-LOX inh 45µM*.
For COCCNC(=O)C(NC(=O)c1cccs1)C1CCN(C(=O)c2cccs2)CC1 (configuration not stated) the results were 12-LOX inh 17%.
Screening COc1ccc(-c2nnc(SCC(=O)Nc3nc4ccccc4s3)n2C)cc1 returned TDP1 cell CPT 1%, ELG1 repair inh -3%, TDP1 cell noCPT -14%, Gal4-VP16 FLuc 10%, 12-LOX inh -4% and RORgamma inh -14%.
For COc1ccc(Nc2nc(N)nc(CSc3nc4cc(OC)ccc4s3)n2)cc1 the results were TDP1 cell CPT 12µM*, TDP1 cell noCPT 15µM* and 12-LOX inh inconclusive.
Screening CCc1ccc(-n2c(=O)c3cccnc3n2CC(=O)Nc2cc(OC)ccc2OC)cc1 returned TDP1 cell CPT inconclusive, TDP1 cell noCPT inconclusive and 12-LOX inh -2%.
Screening COCCN1C(=O)[C@@H]2C[C@@H](CN2Cc2ccccc2F)Oc2ccccc21 returned 12-LOX inh -25%[176 µM].
`O=C(/C=C/c1ccc(Cl)cc1)c1ccccc1O` gave 12-LOX inh -25%.
`CCCCOc1cccc(C(=O)N(Cc2ccc(Br)o2)C2CCS(=O)(=O)C2)c1` (configuration not stated) gave TDP1 cell CPT 18µM*, TDP1 cell noCPT 16µM* and 12-LOX inh 0%.
`Cc1ccc(C)c(C(=O)CCC(=O)NNC(=O)Cn2nc(C)cc2C)c1` gave TDP1 cell CPT inconclusive, ELG1 repair inh 3%, TDP1 cell noCPT 2.1µM* and 12-LOX inh 1%.
CCOC(=O)c1[nH]c2ccc(F)cc2c1NC(=O)CN1CCc2cc(OC)c(OC)cc2C1 was read as ELG1 repair inh 6.5µM*, Gal4-VP16 FLuc 5% and RORgamma inh -21%.
CCCNC(=O)C1(C)CCN(Cc2ccc(C(=O)OCC)cc2)C1 (configuration not stated) was read as TDP1 cell CPT inconclusive, TDP1 cell noCPT 16µM* and 12-LOX inh -7%.
Screening Cc1ccc(S(=O)(=O)NCCC2(C(C)C)CCOC(C)(C)C2)cc1 (configuration not stated) returned TDP1 cell CPT inconclusive, ELG1 repair inh -8%, TDP1 cell noCPT inconclusive, Gal4-VP16 FLuc -1%, 12-LOX inh -3% and RORgamma inh 1%.
COc1ccccc1NC(=O)/C(C#N)=C/c1ccncc1 was read as TDP1 cell CPT -23%, ELG1 repair inh inconclusive, TDP1 cell noCPT 3%, Gal4-VP16 FLuc 2.5µM*, 12-LOX inh inconclusive and RORgamma inh inconclusive.
Cc1ccccc1NC(=O)CSC1=Nc2ccccc2C2CC=NN12 (configuration not stated) was read as 12-LOX inh 42%.
Screening Cc1ccc(OCC(=O)Nc2ccc(C)c(S(=O)(=O)N3CCCCC3)c2)c([N+](=O)[O-])n1 returned TDP1 cell CPT inconclusive, ELG1 repair inh -18%, TDP1 cell noCPT inconclusive, Gal4-VP16 FLuc inconclusive, 12-LOX inh inconclusive and RORgamma inh -7%.
For Cc1nc(-c2ccccc2Cl)sc1C(=O)N[C@H](CC(C)C)C(=O)O the results were 12-LOX inh -9%.
For CCN(CC)S(=O)(=O)c1ccc(NN)nc1 the results were TDP1 cell CPT 21µM*, ELG1 repair inh inconclusive, TDP1 cell noCPT inconclusive, Gal4-VP16 FLuc 18µM*, 12-LOX inh inconclusive and RORgamma inh 4.5µM*.
`COc1ccc(C(=O)Nc2ccc3c(c2)n(C)c(=O)n3C)cc1OC` gave TDP1 cell CPT -25%, ELG1 repair inh inconclusive, TDP1 cell noCPT 1% and 12-LOX inh -8%.
`Cc1ccc2c(=O)c(C(=O)c3ccccc3)cn(CC(=O)Nc3ccccc3)c2n1` gave TDP1 cell CPT -17%, TDP1 cell noCPT -6% and 12-LOX inh -15%.
For Cc1c(Cl)cccc1-n1ncc(C(=O)N2CCc3ccccc3C2)c1C1CCN(C(=O)OC(C)(C)C)CC1 the results were TDP1 cell CPT inconclusive, TDP1 cell noCPT 21µM* and 12-LOX inh 8%.
`CCCn1c(C)nc2c(NC3CCCCC3)nc(C)nc21` gave Gal4-VP16 FLuc 9% and RORgamma inh 16µM*.
`CCNC(=O)c1cc(-c2ccccc2)nc2ccccc12` gave 12-LOX inh 12%.
Screening Cc1ccc2nc(SCC(=O)Nc3cccc(S(=O)(=O)N(C)C)c3)[nH]c2c1 returned TDP1 cell CPT inconclusive, ELG1 repair inh inconclusive, TDP1 cell noCPT 16µM*, Gal4-VP16 FLuc 3%, 12-LOX inh -13% and RORgamma inh inconclusive.
Screening COC(=O)C1=C(C)C(c2ccc(OC)cc2)NC(=S)N1 (configuration not stated) returned TDP1 cell CPT -2%, ELG1 repair inh inconclusive, TDP1 cell noCPT -1%, Gal4-VP16 FLuc -3%, 12-LOX inh 0% and RORgamma inh 10µM*.
c1ccc(CNC[C@H]2Cn3c(-c4ccc5c(c4)OCCO5)cnc3CO2)cc1 was read as 12-LOX inh 56%[176 µM].
Screening C=CCOC(=O)C(=O)/C=C/c1csc2ccccc12 returned TDP1 cell CPT -18%, ELG1 repair inh inconclusive, TDP1 cell noCPT inconclusive, Gal4-VP16 FLuc inconclusive, 12-LOX inh inconclusive and RORgamma inh inconclusive.
